# Screens as filed in PubChem BioAssay.
# An excerpt weighted towards active compounds, which were near 4.1% of everything screened.
# DAX1 inh-1: NR0B1 (DAX1) inhibition; P51843; HEK293 Gal4-DAX1 luciferase reporter, luminescence; inhibition, % at 6.75 µM; actives 0.99% (n = 340,000); AID 504766;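 active = inhibition above the mean over all tested compounds plus 3 SD, cut at about 4.2% in these data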;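 note: 0% = DAX1-transfected cells with DMSO and 100% = empty-vector control cells with DMSO; inhibition shows as a rise in luminescence from relieved DAX1 repression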
# hgDAF12 agonist: hgDAF-12 agonism, primary luciferase screen | HEK293 GAL4-hgDAF12 UAS-luciferase reporter, agonist luminescence; normalized to butyrate control | activation, % at 6.8 µM | actives 1.8% (n = 370,000);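 active = activation above a cutoff set at the mean of all screened compounds plus 3 SD, cut at about 10% in these data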;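 note: 0% = DMSO wells and 100% = sodium butyrate wells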
# ssDAF-12 act: activators of S. stercoralis DAF-12 nuclear receptor | HEK293 ssDAF-12/GRIP1 lit1-tk-luc reporter, luminescence; % of 3 µM dafachronic acid response | activation, % at 6.8 µM | actives 1% (n = 370,000);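 active = activation above the mean over all tested compounds plus 3 SD, cut at about 0.9% in these data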;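 note: 0% = DMSO-only wells and 100% = 3 µM delta7-dafachronic acid wells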
# DAX1 inh-2: DAX1 (NR0B1) inhibition, primary screen | HEK293T StAR-luciferase reporter, SF-1/DAX-1 repression relief | inhibition, % at 6.8 µM | actives 1.1% (n = 370,000) | AID 652010;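 active = inhibition above the mean over all tested compounds plus 3 SD, cut at about 3.6% in these data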;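 note: 0% = DAX-1 cells with DMSO and 100% = cells lacking DAX-1 with DMSO; higher inhibition means more luminescence from relief of DAX-1 repression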
# hcDAF12 agonist: H. contortus DAF-12 activation, primary screen; HEK293 hcDAF-12 lit1-tk-luc reporter, luminescence; 0% DMSO, 100% Δ7-dafachronic acid; activation, % at 6.8 µM; actives 1.4% (n = 370,000); AID 652067;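 active = activation above the mean of all tested compounds plus 3 SD, cut at about 5.5% in these data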;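 note: 100% = response to 3 µM Δ7-dafachronic acid high control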
# DAX1 conf: confirmation of human DAX1 (NR0B1) inhibitors; shares compounds with DAX1 inh-2; actives 87% (n = 2,400); inhibition, % at 6.8 µM; HEK293T StAR-promoter luciferase reporter, SF-1/DAX-1 repression;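 active = inhibition above the average of every tested compound plus 3 SD, cut at about 3.8% in these data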;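 note: 0% = DAX-1 cells with DMSO and 100% = no DAX-1 control cells with DMSO; active compounds raise luminescence by relieving repression of the StAR reporter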
# SF1 mutant ctr: nonselective inhibitor or artifact in SF-1 mutant DAX1 counter-screen. HEK293 StAR-luciferase, SF-1 AF2 mutant, luminescence. inhibition, % at 6.8 µM. actives 78% (n = 2,400). shares compounds with DAX1 inh-2;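 active = inhibition above the mean of all tested compounds plus 3 SD, cut at about 3% in these data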;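 note: 0% = DAX-1 transfected cells with DMSO and 100% = cells without DAX-1 with DMSO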
# LXRb hcDAF ctr: LXR-beta agonism as hcDAF-12 counter-screen. HEK293 Gal4-LXR tk-luc reporter, luminescence, 24 h; normalized: DMSO 0%, positive control 100%. shares compounds with hcDAF12 agonist. AID 743027. activation, % at 6.8 µM. 3,400 tested, under 10 active;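 active = mean percent activation of the reporter above a cutoff set as the average over tested compounds plus their standard deviation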
# Target sequence (P55055 whole entry, looked up, the tested form may be a part): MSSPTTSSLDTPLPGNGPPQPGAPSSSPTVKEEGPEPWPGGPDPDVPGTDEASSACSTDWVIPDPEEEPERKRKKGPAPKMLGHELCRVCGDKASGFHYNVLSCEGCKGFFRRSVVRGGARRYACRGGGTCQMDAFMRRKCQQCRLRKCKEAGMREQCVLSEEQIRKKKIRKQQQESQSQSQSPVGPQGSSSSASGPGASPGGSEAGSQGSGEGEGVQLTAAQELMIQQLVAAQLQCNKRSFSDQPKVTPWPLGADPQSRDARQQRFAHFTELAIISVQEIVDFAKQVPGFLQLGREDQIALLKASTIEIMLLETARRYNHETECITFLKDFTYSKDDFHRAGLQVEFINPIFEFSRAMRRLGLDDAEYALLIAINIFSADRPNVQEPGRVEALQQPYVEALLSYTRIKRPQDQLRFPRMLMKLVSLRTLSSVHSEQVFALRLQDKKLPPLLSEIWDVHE
# hcDAF12 ag: confirmation of H. contortus DAF-12 agonists | shares compounds with hcDAF12 agonist | HEK293 hcDAF-12 lit1-tk-luc reporter, luminescence; % of Δ7-dafachronic acid response | activation, % at 6.8 µM | actives 61% (n = 3,400);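 active = mean activation across triplicate tests above the threshold derived from the earlier primary screen, cut at about 5.5% in these data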;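 note: 0% = DMSO only wells and 100% = 3 µM Δ7-dafachronic acid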
# * marks the source's active call; other numbers are inactive results; nt = not tested or not shown.
SMILES,DAX1 inh-1,hgDAF12 agonist,ssDAF-12 act,DAX1 inh-2,hcDAF12 agonist,DAX1 conf,SF1 mutant ctr,LXRb hcDAF ctr,hcDAF12 ag
Nc1ccccc1-n1nc2ccc3ccccc3c2n1,4.6*,20*,3.1*,9.6*,18*,15*,8.5*,3,23*
COc1cc(NC(=O)CN2C(=O)COc3ccccc32)cc(OC)c1,0,-2,-1,-1,-2,nt,nt,nt,nt
CCCN1CCS(=O)(=O)N(Cc2cn(Cc3ccccc3)nn2)C(C(=O)OC)C1 (stereo unspecified),nt,-3,-1,0,0,nt,nt,nt,nt
O=C(Nc1ccc2c(c1)CCC2)c1ccc(F)cc1,0,20*,1,5.7*,6.7*,13*,5.4*,2,6.6*
Clc1cnc(N/N=C/c2ccco2)c(Cl)c1,1,11*,0,4.8*,7.9*,14*,8.8*,1,8.0*
CC(C)Cc1cc(C(=O)Nc2ccc3c(c2)OCO3)no1,2,13*,1.5*,7.3*,7.5*,14*,7.2*,1,4
COc1ccc(C2=Nc3ccccc3N(C(=O)Cc3cc(OC)cc(OC)c3)C2C(=O)NC(C)C)cc1 (stereo unspecified),nt,12*,0.9*,6.0*,6.7*,9.8*,6.4*,1,5.7*
O=S(=O)(Nc1ccc(-c2nc3cccnc3s2)cc1)c1cccs1,3,5,1,2,2,nt,nt,nt,nt
Oc1cccc(/C=N/Nc2cccc3cccnc23)c1,3,23*,3.7*,5.7*,21*,20*,10*,2,25*
CCCc1ccc(-c2cc(NC(=O)Cc3c(C)[nH]c4ccccc34)ccc2Nc2cccnc2)cc1,nt,1,-1,-1,2,nt,nt,nt,nt
COc1ccc2oc(C(=O)Nc3ccccn3)c(C)c2c1,0,21*,1.1*,13*,18*,12*,6.1*,2,18*
CSc1nc(-c2ccc(Cl)cc2)c(C#N)c(=O)n1C,-1,1,-2,-1,-1,nt,nt,nt,nt
C(=Cc1nc2ccccc2o1)c1ccc2c(c1)OCO2,0,14*,0,13*,8.1*,6.3*,0,1,8.9*
c1ccc(-c2cc3nc(NCc4cccs4)ccn3n2)cc1,nt,12*,1,7.8*,10*,16*,8.1*,2,6.6*
Cc1ccnc(NC(=O)Cc2ccc(-c3ccccc3)cc2)c1,3,34*,1.3*,15*,9.9*,21*,1,2,9.6*
O=c1oc2ccccc2cc1-c1nc2c(s1)CCCC2,0,12*,1,5.0*,10*,5.2*,-1,1,14*
O=C(N/N=C/c1ccccc1O)c1cccc(C(F)(F)F)c1,-2,-7,-2,-3,-3,nt,nt,nt,nt
Cc1ccc(C(=O)Oc2oc(-c3ccco3)nc2C=Nc2ccc(Cl)cc2)cc1,0,9,1,4.6*,8.3*,7.9*,4.7*,1,3
CCCOc1cccc(C(=O)Nc2cccc3ncccc23)c1,-1,0,-1,-1,-2,nt,nt,nt,nt
COc1ccc(N=Nc2cc(C)ccc2O)cc1,1,25*,0,5.0*,7.1*,15*,6.2*,2,7.3*
COc1ccc(S[C@]2(C(=O)N(C)C)CC(=O)N(S(=O)(=O)c3ccc(F)cc3)[C@@H]2c2ccc(OC)cc2)cc1,nt,-2,-1,-2,-3,nt,nt,nt,nt
COC(=O)[C@]1(CNC(=O)Nc2ccc(C)c(Cl)c2)CC(=O)N(C)[C@@H]1c1ccccc1,nt,-5,-2,-1,-1,nt,nt,nt,nt
COc1ccc2oc(=Nc3ccccc3)c(-c3nc4ccccc4[nH]3)cc2c1,1,21*,3.8*,5.0*,22*,3.7*,2,1,8.0*
N#Cc1ccccc1NC(=O)c1ccc2c(Cl)c3c(nc2c1)CCCC3,3,4,-1,1,0,nt,nt,nt,nt
COc1ccc(Cl)cc1NC(=O)C1CCCO1 (stereo unspecified),1,1,-1,0,-2,nt,nt,nt,nt
SMILES,DAX1 inh-1,hgDAF12 agonist,ssDAF-12 act,DAX1 inh-2,hcDAF12 agonist,DAX1 conf,SF1 mutant ctr,LXRb hcDAF ctr,hcDAF12 ag
COc1ccc(CN2C3=NC(c4ccccc4)CC(=O)N3/C(=C\c3ccccc3)C2c2ccccc2)c(OC)c1 (stereo unspecified),nt,2,-2,nt,-2,nt,nt,nt,nt
N#Cc1ccc(/C=C(\C(=O)C(=O)O)c2ccc3ccccc3n2)cc1,6.0*,15*,1.2*,6.8*,10*,8.2*,4.4*,1,8.9*
CCOC(=O)N1C(=O)C[C@](Sc2ccc(OC)cc2)(C(=O)N(C)C)[C@H]1c1ccc(OC)cc1,nt,9,-1,-2,0,nt,nt,nt,nt
Cc1ccc(-c2nc3c4ccccc4ccn3c2Cc2ccccc2)cc1,0,2,0,0,4,nt,nt,nt,nt
Clc1ccc(OCc2nc(-c3ccccn3)no2)c(Br)c1,-1,6,0,6.7*,6.8*,18*,8.1*,2,10*
N/C(=N\OC(=O)c1ccc(Br)o1)c1ccccn1,1,10,1,9.4*,8.3*,15*,6.2*,1,3
c1ccc(Nc2nnc(-c3ccc4c(c3)OCO4)o2)cc1,nt,9,1.2*,5.1*,7.7*,6.6*,1,1,3
Nc1c(C=C2C=CC(=O)C=C2)c(=O)nc2sc(CC(=O)N3CCOCC3)nn12,1,1,0,0,-1,nt,nt,nt,nt
NNc1ncnc2c1cnn2-c1ccccc1,4,2,0,0,2,nt,nt,nt,nt
COc1cccc(-c2nc3n(n2)CCc2ccccc2-3)c1,4.3*,20*,2.0*,8.3*,17*,7.5*,4.1*,1,16*
Cc1ccc(NC(=O)CCl)cc1S(=O)(=O)N1CCCCCC1,0,-11,-1,-2,-1,nt,nt,nt,nt
Fc1cccc(F)c1/C=C/c1ccc2ccccc2n1,-1,20*,2.7*,5.7*,23*,16*,8.4*,2,23*
Cc1cccc(NC(=O)c2cnc3sccn3c2=O)c1,4,13*,0.9*,6.5*,6.9*,12*,4.4*,2,13*
COc1cccc(-c2cc(C(=O)NC3CCCCC3)no2)c1,2,6,-1,1,2,nt,nt,nt,nt
